Results: PubChem BioAssay (Tox21)
Records with an inconclusive call do not appear. Unmarked numbers belong to inactive results. Active and inactive are the calls of the source. Calls follow the shape of the dose curve; as a rule, active = well fitted cell-killing curve with a large enough effect in the repeat runs; inconclusive = weak or mixed curves, or effect the other way; inactive = flat fitted curve, though single readings scatter.

Assay: cAMP Responsive Elements (CRE) small molecule agonists, cell-based qHTS assay: qHTS cell viability counter screen (AID 2060914); also: nearly all actives have a fitted effect of over 50% in size
Conditions: CRE-bla HEK293T viability, CellTiter-Glo luminescence, 5 h; series mostly up to 92.4 µM; activity change, negative = cytotoxicity: at the top concentration
Procedure, shortened: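 Cytotoxicity counter screen multiplexed with the CRE-bla reporter assay in HEK 293T cells: 3 h compound exposure at 37 °C, followed by CellTiter-Glo luminescence measured in the same wells.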
% is scaled to controls: 0 for no effect and ±100 for the full control effect.

Compound | activity change, negative = cytotoxicity | Potency
O=C(C(=O)c1ccc(Br)cc1)c1ccc(Br)cc1 | -3.4% [at 18.9 µM] | –
COc1ccc(S(=O)(=O)N2c3ccc(Cl)cc3[C@@](O)(c3ccccc3Cl)[C@H]2C(=O)N2CCC[C@@H]2C(N)=O)cc1OC | 16.8% [at 42.5 µM] | –
CC1=C(CC(=O)O)c2cc(F)ccc2/C1=C\c1ccc(S(C)(=O)=O)cc1 | -6.31% [at 42.5 µM] | –
Cc1cc(=O)oc2cc(O[C@@H]3SC[C@@H](O)[C@H](O)[C@H]3O)ccc12 | 10.4% [at 42.5 µM] | –
c1ccc(CCCc2ccccn2)cc1 | 10% | –
CC(=O)Nc1cccc(C)c1 | -9.95% | –
CCc1c2c(nc3ccc(OC(=O)N4CCC(N5CCCCC5)CC4)cc13)-c1cc3c(c(=O)n1C2)COC(=O)[C@]3(O)CC | -9.58% [at 42.5 µM] | –
CCN(CC)CCOC(=O)C(c1ccccc1)C1CCCCC1 (stereo not given) | -0.62% [at 42.5 µM] | –
CC(C)C(=O)c1c(C(C)C)nn2ccccc12 | -2.31% [at 42.5 µM] | –
CC[C@H](C)COC(=O)/C=C/c1ccc(N=Cc2ccc(OC)cc2)cc1 | -26% | –
CCCCCCCC/C=C\CCCCCCCCO | 0.808% | –
C=C(C)OC(C)=O | – | inactive
CC(=O)c1c(C)c([N+](=O)[O-])c(C(C)(C)C)c([N+](=O)[O-])c1C | -11.8% | –
C/C(=C(/OCCOc1ccc(Cl)cc1)c1ccc(Cl)cc1Cl)n1ccnc1 | -2.43% [at 42.5 µM] | –
CC(C)(C)c1ccc(N)cc1 | 9.12% | –
CC(C)(O)C(=O)O | -4.17% | –
CC(C)c1ccc2c(c1)CC[C@H]1[C@](C)(CN)CCC[C@]21C | -12.6% | –
CN(C(=O)CN(CCO)CC(=O)N(C)C(C)(C)Cc1ccccc1)C(C)(C)Cc1ccccc1 | -7.7% [at 42.5 µM] | –
FC(F)(F)/C(=N\OCC1OCCO1)c1ccc(Cl)cc1 | 0.0783% | –
CC(C)C[C@@H]1[C@H](c2ccccc2)OC(=O)N1CCCN1CCCCCC1 | 4.86% [at 42.5 µM] | –

Compound | activity change, negative = cytotoxicity | Potency
CCN(CC)C(=O)c1cc(S(=O)(=O)Cc2ccccc2)c(N2CCC(c3ccccc3)CC2)cc1N(CC)CCN(C)C | -21% [at 42.5 µM] | –
CCOCCn1c(N2CCCN(C)CC2)nc2ccccc21 | -4.39% [at 42.5 µM] | –
CCN(C=O)CC | 2.15% | –
CCCCCCCCCCCC(C)=O | 0.0016% | –
CCC(C)n1ncn(-c2ccc(N3CCN(c4ccc(OC[C@H]5CO[C@](Cn6cncn6)(c6ccc(Cl)cc6Cl)O5)cc4)CC3)cc2)c1=O (stereo not given in full) | 3.01% [at 42.5 µM] | –
C=Cc1ccc(C)cc1 | – | inactive
C=C[C@](C)(O)CC[C@@H]1[C@@]2(C)CCCC(C)(C)[C@@H]2CC[C@@]1(C)O | -23.8% | –
CC(=O)OCC=C(C)C | 14.2% [at 42.5 µM] | –
C=C1CC[C@H](O)C/C1=C\C=C1/CCC[C@]2(C)[C@@H]([C@H](C)CCCC(C)C)CC[C@@H]12 | 0.614% | –
Cc1ccc(N)cc1S(=O)(=O)O | -0.896% | –
Cc1c2ccccc2c(C)c2c1ccc1ccccc12 | – | inactive
CO[Si](C)(C)OC | -8.63% | –
Cc1ncc([N+](=O)[O-])n1CCO | – | inactive
CC(C)=CCNc1ncnc2c1ncn2[C@@H]1O[C@H](CO)[C@@H](O)[C@H]1O | -17.5% [at 42.5 µM] | –
COc1cc(NC(C)CCCN)c2ncccc2c1 (stereo not given) | 19.4% [at 42.5 µM] | –
C[C@H](N)C(=O)N[C@@H](C)C(=O)NC1[C@H]2CN(c3nc4c(cc3F)c(=O)c(C(=O)O)cn4-c3ccc(F)cc3F)C[C@@H]12 (stereo not given in full) | 1.14% [at 42.5 µM] | –
O=C1O[C@H]([C@@H](O)CO)C(O)=C1O | – | inactive
c1csc(SSc2cccs2)c1 | 8.7% | –
COCC(=O)O[C@]1(CCN(C)CCCc2nc3ccccc3[nH]2)CCc2cc(F)ccc2[C@@H]1C(C)C | -2.48% [at 42.5 µM] | –
CC[N+](C)(CC)CC | 13% | –
